# Experimental data reported in PubChem BioAssay AID463173 (ICCB-Longwood Screening Facility, Harvard Medical School, 2010).
# Among all 52,000 compounds or so, about 1,700 (3.3%) were called active. For the sample, actives were picked, then their nearest neighbours and some compounds at random. Unmarked numbers belong to inactive results. Rule as the data show it: active = survival mostly below about 52% (no sharp cut-off); inactive = mostly above about 56%.
# Tested on: Wild type
# Assay: S. aureus survival, RN4220 and DeltatarO strains – OD600, teichoic acid synthesis inhibitors, primary screen (AID 463173)
# Details: S. aureus RN4220 wild type/DeltatarO growth, OD600, 18 h, active compounds read low, screened at 18.75 µg/mL (by protocol)
row,Compound,survival
1,O=C1c2ccccc2-c2onc3c(Br)cc(NC4CCCCC4)c1c23,86%
2,COc1cc2ccccc2cc1C(=O)Nc1ccc2oc(-c3ccc(F)cc3)nc2c1,81%
3,COc1ccc2c(c1)-c1nc(NC(=O)c3ccc(Cl)cc3)sc1CC2,93%
4,CC(C)(C)C(=O)Nc1cccc(-c2cn3cccnc3n2)c1,70%
5,CCN(Cc1ccccc1)c1ncnc2c1cnn2-c1ccc(F)cc1,55%
6,CCc1ccc(C2NC(=O)c3[nH]nc(-c4cccc(OC)c4)c32)cc1 (stereo not drawn),74%
7,CCOc1ccc(Nc2c(S(=O)(=O)c3ccccc3)cnc3ccc(CC)cc23)cc1,4% (active)
8,COc1ccccc1N1CCN(C(=O)c2cnn(-c3ccc(F)cc3F)c2C2CCNCC2)CC1,0% (active)
9,CCN1CCC(N(Cc2ccc(F)cc2)C(=O)Nc2cc(Cl)ccc2C(=O)OC)CC1,80%
10,CCc1ccc(C2C(C(=O)Nc3ccc(Cl)cc3)=C(C)Nc3ncnn32)cc1 (stereo not drawn),59%
11,Cc1cc(N2CCC(C)CC2)nc2ccc(NC(=O)/C=C/c3cccc(Cl)c3)cc12,69%
12,Cc1cccc(C)c1NC(=O)CSc1ncc2c(n1)-c1ccc(Cl)cc1N(Cc1ccccc1)S2(=O)=O,-2% (active)
13,CCc1ccc(NCc2cc3cc4c(cc3n(CC(=O)Nc3ccc(C)cc3)c2=O)OCO4)cc1,113%
14,CCn1nnc2cc(C(=O)Nc3ccc(C)c(Cl)c3)ccc21,53%
15,CCNC(=O)c1cc2n(n1)CCCN(Cc1ccc(C)cc1)C2=O,22%
16,Cc1csc2nc(COC(=O)c3ccccc3NC(=O)c3ccc(C(C)(C)C)cc3)cc(=O)n12,55%
17,Cc1nc2c(c(C)nn2-c2ccccc2)c(C)c1CCC(=O)Nc1ccccc1,87%
18,CCOc1ccccc1NC(=O)C(NS(=O)(=O)c1ccc2c(c1)CCC(=O)N2)c1ccccc1 (stereo not drawn),76%
19,Cc1ccc(NC(=O)CCn2nc(-c3ccccc3)c3ccccc3c2=O)c(C)c1,75%
20,CC(Oc1ccc(/C=C(/C#N)C(=O)N2CCOCC2)cc1)C(=O)O (stereo not drawn),104%

row,Compound,survival
1,O=C(NCCCc1nc2ccccc2n1Cc1ccccc1F)c1ccco1,92%
2,COc1ccccc1CNS(=O)(=O)c1ccc(-c2cc(C(F)(F)F)on2)s1,73%
3,COc1cc(C2NC(=O)c3c(sc4c3CCN(C)C4)N2)ccc1OC(=O)c1ccccc1 (stereo not drawn),80%
4,COC(=O)c1ccn(-c2nc(-c3ccc(Cl)cc3)cc(C(F)(F)F)n2)n1,9% (active)
5,Cc1nc2ccc(S(=O)(=O)N(CC(=O)Nc3ccc(F)cc3F)Cc3ccccc3)cc2s1,88%
6,Cn1c(C(=O)NCCc2ccccc2)cc2c(=O)n3ccccc3nc21,80%
7,O=C(Cn1c(=O)nc(-c2ccccc2)c2ccccc21)NCc1ccc(F)cc1,68%
8,C#CCNC(=O)NC1CCCN(S(=O)(=O)c2ccc(C)cc2)C1 (stereo not drawn),112%
9,CCN(CC)C(=O)c1sc2c(c1C)c(=O)n(Cc1ccccc1)c(=O)n2Cc1ccc(Cl)cc1,73%
10,O=C(O)c1ccc(Cn2cnc3cccnc32)cc1,55%
11,CCOC(=O)c1c(NC(=O)COc2cc(C)ccc2C(C)C)sc(C)c1C,67%
12,Cn1c(=O)oc2cc(S(=O)(=O)CCC(=O)NCc3ccc(Cl)cc3)ccc21,74%
13,Cn1c(=O)c2cc(C(=O)NC3CCCCCC3)sc2c2ccccc21,89%
14,COc1cccc(-c2cc(C(F)(F)F)nc(NCCc3ccc(OC)c(OC)c3)n2)c1,25%
15,COCCNC(=O)CCCn1c(SCC(=O)Nc2ccc(F)cc2)nc2c(sc3ccccc32)c1=O,103%
16,COc1ccccc1NC(=O)CSc1nncn2c1cc1sccc12,96%
17,Cc1cc(C)cc(OCC(=O)Nc2ccc(S(=O)(=O)Nc3onc(C)c3C)cc2)c1,73%
18,Cc1ccc(-n2cnc3cc(C(=O)NCc4ccccc4Cl)ccc32)c(C)c1,10% (active)
19,CCOC(=O)c1ccc2oc(=O)n(Cc3ccccc3)c2c1,68%
20,c1ccc2c(c1)ncn2CCn1cnc2ccccc21,104%

row,Compound,survival
1,O=C(c1cc2ccc3cccnc3c2[nH]1)N1CCN(c2cccc(C(F)(F)F)c2)CC1,-2% (active)
2,NC(=S)N/N=C/c1ccc(Sc2cccc3cccnc23)o1,115%
3,CCn1c(CN2CCCCC2)nc2cc(NC(=O)COc3ccccc3C(C)(C)C)ccc21,122%
4,CCOc1ccc(CCNC(=O)c2cc3c(s2)-c2c(C)cccc2OC3)cc1,90%
5,CCCCN1C(=O)c2[nH]nc(-c3ccccc3O)c2C1c1cc(Br)c(O)c(OC)c1 (stereo not drawn),10% (active)
6,CCOC(=O)c1c(NC(=O)CCCOc2ccc(Cl)cc2)sc2c1CCC2,20%
7,O=C1c2[nH]nc(-c3ccc(Br)cc3)c2C(c2cccc(O)c2)N1c1ccc(Cl)cc1 (stereo not drawn),1% (active)
8,CCc1ccc(-n2cnc3cc(C(=O)NCc4ccc(C)cc4)ccc32)cc1,65%
9,Cc1ccc(C(=O)Nc2ccccc2)cc1S(=O)(=O)Nc1ccc(Br)cc1,7% (active)
10,O=C(CSc1n[nH]c(-c2ccccc2Cl)n1)NCc1ccc(F)cc1,-6% (active)
11,Cc1ccnc(NC(c2ccccc2F)c2ccc3cccnc3c2O)c1 (stereo not drawn),-8% (active)
12,Cc1ccccc1C(=O)Nc1cccc(-c2cn3cccnc3n2)c1,105%
13,Cc1c(CNC(C)CCc2ccccc2)c(C(=O)O)c(C)n1Cc1ccc(F)cc1 (stereo not drawn),93%
14,Cc1ccc(-n2ncc3c(Nc4cccc(C)c4C)ncnc32)cc1,78%
15,Cc1cc(=O)n(Cc2ccc(Cl)cc2)c2c1c(C)nn2-c1ccccc1,131%
16,Cc1ccc(NC(=O)Cn2c(=O)ccc3cc(S(=O)(=O)N4CCCC4)ccc32)cc1N(C)C,0% (active)
17,CC(=O)Nc1ccc(S(=O)(=O)NC2=NCN(C(C)C)CN2)cc1,143%
18,CN1CCc2c(sc3nc(=S)[nH]c(N)c23)C1,109%
